Screening results: PubChem, several laboratories
Only some compounds are listed: those with a hit (about 2.8% of all), similar ones and a draw of the others.
p-CIP stab down = lowers stability of the mouse p/CIP coactivator protein; F442A p/CIP-EGFP cells, EGFP fluorescence, 16 h; AID 1984; hit rate 0.01% among 290,000; Q05BA5; decrease of EGFP signal, % at 10 µM;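 active = EGFP signal decrease of at least 30% at 10 µM or well 3 SD below plate mean, unless failing retest; inactive = the rest, including hits failing retest or dose response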
AHR activator = activates the human aryl hydrocarbon receptor. P35869. hit rate 2.5% among 320,000. activation, % at 5 µM. AHR-responsive luciferase reporter cells, luminescence. AID 2796; in the data active = activation above about 47%;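 also: 0% = vehicle wells and 100% = reference agonist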
Platelet DG rel = modulates dense granule release in human platelets | human platelet-rich plasma, SFLLRN dense granule ATP release, luminescence | AID 1663 | inhibition, %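 (compounds screened at 7.5 µM in platelet-rich plasma)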 | hit rate 0.22% among 300,000;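 active = mean replicate score, as percent of positive control, at or above 50; inconclusive = mean below 50 but at least one replicate at or above 50; inactive = mean and every replicate below 50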
HIF activator = HIF pathway transcriptional activation. hit rate 0.32% among 300,000. activation, % at 7.5 µM (by protocol). U2OS HRE-luciferase reporter, luminescence; normalized: DMSO 0%, desferrioxamine 100%;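 active = mean activation of at least 10% of the iron chelator positive control signal, with at least half of replicates also reaching 10%; inconclusive = mean and replicate majority disagree about reaching 10%; inactive = mean and most replicates under 10%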
PolyA inh = yeast polyadenylation inhibition. S. cerevisiae SKY197-pL101 polyadenylation reporter, beta-gal luminescence; efflux-impaired pdr1/pdr3 knockout yeast; score 100 = 6 SD above DMSO. activity score, % at 12 µM. hit rate 0.02% among 300,000. AID 1875;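 active = lowest replicate activity score at least 50, where 100 means six control SD above control mean; inconclusive = lowest score under 50 but half or more replicates reach 50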;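 also: yeast exposed to compound for 9 h at 30 °C; higher score means more reporter readthrough which indicates perturbed polyadenylation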
* marks the source's active call; other numbers are inactive results; ? = inconclusive; nt = not tested or not shown.

SMILES	p-CIP stab down	AHR activator	Platelet DG rel	HIF activator	PolyA inh
Cc1cccc(C)c1N(CC(=O)N1CCCC1)S(C)(=O)=O	-2	-3	1	0	0
COc1ccc(Cl)cc1NC(=O)CN(C)C(=O)c1sccc1-c1ccccc1	nt	55.2*	nt	nt	nt
C=CCn1cccc(C(=O)Nc2ccc(SC)cc2)c1=O	1	65*	-1	2	13
COc1ccc(OC)c(N(CC(=O)N2CCCC2)S(C)(=O)=O)c1	-13	-3	5	1	-7
C=CCNC(=S)NNC(=O)CSc1nc2ccccc2s1	4	32	-14	0	18
COc1cccc(Cn2cc(C(=O)NCCN(C)C)nn2)c1	-15	0	-2	0	-11
Cc1cc(OCCCCCn2ccnc2)cc(C)c1Cl	-14	55*	-4	0	2
COC(=O)C(=Cc1ccccc1[N+](=O)[O-])C(=O)OC	4	1	2	0	-24
C=CCn1cccc(C(=O)Nc2ccc(N(C)C)cc2)c1=O	-11	15	-9	2	-3
CC(=C/c1ccccc1)/C=N/n1c(-c2ccco2)n[nH]c1=S	-3	-3	5	1	-9
Nc1c(C(=O)c2ccc(Br)s2)oc2ccccc12	-1	68*	-1	4	-13
CC(/C=N/n1c(-c2cc(C)[nH]n2)n[nH]c1=S)=C\c1ccccc1	6	78*	-5	0	2
Cc1c(C(=O)Nc2ccc(F)cc2)c2ccccn2c1CCc1ccncc1	1	90*	-3	0	-2
CCn1c(SCC#N)nc2ccccc2c1=O	0	3	-1	0	1
Nc1c(N)c2ccccc2oc1=O	5	9	-9	0	11
Cc1csc(=O)n1CCC(=O)OC(C)C(=O)NCc1ccccc1 (stereo unspecified)	nt	0	nt	nt	nt
Nc1c(C(=O)c2cccs2)oc2ccccc12	-16	49*	-4	1	-12
O=C(CCCCCNC(=O)c1ccccc1)N=Nc1c(O)[nH]c2c(Br)cc(Br)cc12	-4	4	4	0	5
O=C(NN1C(=O)c2ccccc2NC1c1ccccc1OCc1ccccc1)c1ccncc1 (stereo unspecified)	-3	13	0	0	-6
COc1ccc(Br)cc1C1Nc2ccccc2C(=O)N1NC(=O)c1ccncc1 (stereo unspecified)	-16	10	1	0	-7
Cc1ccc2nc(-c3ccc(O)c(O)c3)cn2c1	3	6	10	29*	3
CC(=O)N1c2ccc(S(=O)(=O)N3CCC(C(=O)Nc4cccc(C(F)(F)F)c4)CC3)cc2CC1C (stereo unspecified)	-25	4	3	0	12
Cc1cc(Cl)cc(C)c1OCCCCCn1ccnc1	3	28	0	-1	-2
COc1ccc(Cl)cc1NC(=O)NCc1ccc2c(c1)OCO2	2	76*	3	-1	1
N#CCSc1nc2ccccc2c2nc3ccccc3n12	18	48*	-9	1	-57
SMILES	p-CIP stab down	AHR activator	Platelet DG rel	HIF activator	PolyA inh
COc1ccccc1NC(=O)NCc1ccc2c(c1)OCO2	1	nt	2	-1	-2
C=CCn1cccc(C(=O)Nc2ccc(Cl)cc2)c1=O	-22	51*	-7	2	21
NC(=O)N=Nc1c(O)[nH]c2c(Br)cc(Br)cc12	-7	50*	1	1	-1
COc1cccc(NC(=O)c2cccc(OC)c2OC)c1	2	34	1	-10	-16
Cn1c(O)c(N=Nc2nc(-c3ccccc3)cs2)c2ccccc21	-3	54*	-1	-20	-8
COc1ccc(NC(=O)c2cc3ccc(O)cc3o/c2=N\O)cc1	-17	-9	34	4	-13
O=C(NCC1COc2ccccc2O1)c1ccc(Br)s1 (stereo unspecified)	-6	8	-8	2	11
Clc1ccc(OCCn2ccnc2)c2ccccc12	-4	74*	6	0	1
CCN(CCn1cccn1)C(=O)CC1C(=O)NCCN1CCc1ccccc1 (stereo unspecified)	3	0	-15	0	-7
COc1cc(Cl)c(C)cc1NC(=O)c1cccc(OC)c1OC	-7	58*	-2	2	-5
O=C(NN1C(=O)c2cc(Br)ccc2NC1c1ccccc1Cl)c1ccncc1 (stereo unspecified)	0	49*	10	0	5
CCOC(=O)C1=C(C)NC(C)=C(C(=O)OCC)C1C(=O)OCC(=O)N(C)C1CCS(=O)(=O)C1 (stereo unspecified)	8	-6	-3	13*	3
CC(=O)Nc1cccc(Nc2nc(-c3ccccc3)nc3ccccc23)c1	0	62*	-1	0	-11
Cn1c(O)c(N=Nc2ccccc2)c2ccccc21	0	55*	2	-1	-11
COc1ccc(S(=O)(=O)NC2CCCC2)cc1C(N)=O	3	nt	-1	0	9
Cc1cccc(NC(=O)COc2ccccc2C(=O)NC(C)c2ccccc2)c1 (stereo unspecified)	-6	10	4	-1	3
CC1(C)Cc2c(cnn2-c2ccc(F)cc2)C(NC(=O)C2=NNC(=O)CC2)C1 (stereo unspecified)	-5	3	8	2	6
O=C(NN1C(=O)c2cc(Br)ccc2NC1c1cc(Br)cc(Br)c1O)c1ccncc1 (stereo unspecified)	-11	56*	-1	0	-4
O=C(CSc1nc2ccccc2s1)NNC(=S)Nc1ccc(Cl)cc1	11	71*	-12	0	-2
O=C(CCCC(=O)N(CC(=O)NC1CCCCC1)c1ccccc1F)Nc1ccccn1	1	-1	-14	0	-8
FC(F)(F)c1ccc(CSc2ccccn2)cc1	-1	-2	11	10.0*	?
O=[N+]([O-])c1ccc(N2CCN(c3ccccc3Cl)CC2)cn1	-12	-5	-6	0	17
Cc1ccc(NC2=C(Cl)C(=O)c3ccccc3C2=O)cc1	-11	0	2	-5	-19
CC(=O)NCCOC(=O)c1nn(Cc2ccccc2)c(=O)c2ccccc12	-3	3	12	0	-8
Cc1ccc(NC(=S)NNC(=S)NC2CCCCC2)cc1	-3	50*	-3	1	-8
SMILES	p-CIP stab down	AHR activator	Platelet DG rel	HIF activator	PolyA inh
COc1cc(C(=O)Nc2cccc(C)c2C)ccc1OCC(=O)N1CCOCC1	nt	-1	nt	nt	nt
Cc1ccc2nc(-c3ccccc3)cn2c1	-10	-9	73*	-2	-19
CCCCCc1nnc(NC(=O)CN2C(=O)C3CCCCC3C2=O)s1 (stereo unspecified)	-8	-1	-1	0	-3
Cc1cc(C)cc(NC2=C(N)C(=O)c3ccccc3C2=O)c1	-12	55*	2	0	8
COCCn1c(=NC(=O)CCS(=O)(=O)c2ccccc2)sc2cc(F)ccc21	-10	5	-3	-1	-2
Cc1cccc(Cl)c1OCCCn1ccnc1	4	58*	0	0	3
COc1cc(Cl)c(C)cc1NC(=O)c1ccc2c(c1)OCO2	-7	73*	6	0	19
